Source: ChEMBL document CHEMBL4513216, “Probing the Open Global Health Chemical Diversity Library for Multistage-Active Starting Points for Next-Generation Antimalarials” (ACS Infect Dis, 2020)
Among all 69,000 compounds or so, about 8,600 (12%) showed an effect of 50% or more. For the sample, strong results were picked, then their nearest neighbours and some compounds at random.

The compounds below were run on Plasmodium berghei (assay: Screen against P. berghei liver stage (PbLuc), transformed with Luciferase, at 10uM). Conditions: tested at 10 uM.
Type: functional, HepG2

SMILES | INHIBITION [%]
Cc1ccc(C(=O)NCCC2CN(c3cnn(C)c(=O)c3)CCO2)s1 (stereo not drawn) | 24.7
CCC1CCN(CCn2cnc3c(C)csc3c2=O)CC1 | -7.25
Cc1nnc(NCc2ccccc2Cl)c(C#N)c1C | 49.9
CCc1nc(C2CCCN2Cc2ncc(C)c(OC)c2C)no1 (stereo not drawn) | 11.4
COc1ncccc1CN1CCn2c(Cn3cncn3)cnc2C1 | 7.96
CCCn1ncc(CN2C[C@@H]3CCCN3C[C@H]2Cc2ccccc2)c1C | 57.5
CNS(=O)(=O)c1cccc(C(C)NCc2cccc(O)c2)c1 (stereo not drawn) | 50.8
Cc1cc(C(=O)N2CCCC(c3cc(C(F)(F)F)[nH]n3)C2)[nH]n1 (stereo not drawn) | 29.7
CCc1nnc(CN2CCN(CC(O)c3ccccc3)CC2)o1 (stereo not drawn) | -12.2
O=C(CO)N1CCCn2nnc(Cn3cccn3)c2C1 | 12.1
O=C(NCCc1ccccn1)C1CC(=O)N(CC(F)(F)F)C1 (stereo not drawn) | 2.3
CN(C)C1CCN(C(=O)c2cc(-c3ccn(C)n3)n3ccccc23)CC1 | 62.9
Cc1ccc(CN2CCC3(CC2)NC(=O)CC3c2ccncc2)cc1C (stereo not drawn) | 16.6
Cc1ccc(-c2nc(CSCCC(=O)NC(N)=O)co2)c(C)c1 | 87.4
CN(C)S(=O)(=O)N1CCN(Cc2ccnc(N3CCCC3)n2)CC1 | 7.52
O=C(C(c1ccccc1)S(=O)(=O)c1ccccn1)N1CCCCC1 (stereo not drawn) | 24.7
Cc1cc(C)cc(C(=O)NCc2ncnn2C)c1 | 57.2
CCn1c(CC2CCN(S(=O)(=O)Cc3ccccc3)CC2)nn(C)c1=O | -28.1
COc1ccc([C@@H]2NC(=O)N[C@H]3OCCC[C@H]32)cc1 | 42.1
Cc1ccsc1-c1nc(CN(C)Cc2cc[nH]n2)c(C)o1 | 54.6
CC(C)(C)c1cn2c(n1)C(CNCc1cnn3ccccc13)CCC2 (stereo not drawn) | 51.1
O=C(OCC1CCN(c2ccccc2)C1)c1cscn1 (stereo not drawn) | 51.7
O=C(NC1CCN(c2ccc(-c3ccccc3F)nn2)C1)C1CCC1 (stereo not drawn) | 60.8
CC1(c2ncc(CN3CCSCC3)cn2)CCCCO1 (stereo not drawn) | 40.95
Cn1cncc1CN1CC[C@](C)(O)[C@@H](Oc2cccc(F)c2)C1 | 21.9
CC(=O)NCc1ccc(C(=O)N2CCCCC2Cn2cccn2)o1 (stereo not drawn) | 61.7

SMILES | INHIBITION [%]
CC(C)(C)c1n[nH]cc1CNC1CCC(C(F)(F)F)CC1 (stereo not drawn) | -32.6
CCc1nc(CNC2CCN(c3ccc(OC)cc3)CC2)cs1 | 34
CCC(CC)C(O)CNC(=O)Nc1cc(C)nn1C (stereo not drawn) | 11.6
COC(=O)CN(C(=O)c1ccc(Cl)cn1)c1cccc(F)c1 | 33.1
c1cc(CN2CCOCC3(CCN(CC4CCOCC4)CC3)C2)ccn1 | 39.2
COc1ccc(C(=O)N2CC(=O)N(CC3CC3)CC(O)C2)cc1 (stereo not drawn) | 42.7
CCSc1ccc(C(=O)N2CCCC2C(=O)N2CCOCC2)cn1 (stereo not drawn) | 23.6
Cn1cccc1C(=O)N1C[C@H]2CN(Cc3cccc(F)c3)C[C@H]2C1 | 6.27
O=C(C1CCCC1)N1CCC(c2n[nH]c3nccnc23)CC1 | 51.5
Cc1ccc(OCCN(C)C(=O)CCCN2CCCC2=O)c(C)c1 | -12.6
Cc1cc(C(=O)N2CCc3ncnc(-c4cnn(C)c4)c3CC2)no1 | 0.618
COc1ccccc1N1CCN(C(=O)CCn2nnnc2C)CC1(C)C | 51.8
O=c1c2cnc(N3CCCCC3)nc2ccn1-c1ccccc1F | -2.04
O=C(CCCc1ccccc1)N1CCCC(n2cncn2)C1 (stereo not drawn) | -12.2
CS(=O)(=O)N1CC2(CCCN2Cc2ccc(Cl)cc2)Cc2ccccc21 (stereo not drawn) | 23.4
CC1COCCN1c1ncnc2sccc12 (stereo not drawn) | 49.1
COCCCC1CCCN(Cc2c(C)ccc3ncccc23)C1 (stereo not drawn) | 5.41
Cc1cccc(NC(=O)[C@@H]2CCCN2Cc2nnc(C(C)C)n2C)n1 | 24.3
CC(C)=CCN1C[C@@H]2CC[C@H]1CN(C(=O)c1ccc3nc[nH]c3c1)C2 | 10.3
Cc1nc(CNCc2ccc(N3CCN(C)CC3)nc2)cs1 | 29.1
Cc1csc(N2CCCN(C(=O)Cc3cccs3)CC2)n1 | 14.4
COCCN1CCC2(CC1)CC(c1cccnc1)C(=O)N2C (stereo not drawn) | 26.5
Cc1nc(CN(C)CC2CCCN(CCc3ccc(Cl)cc3)C2)no1 (stereo not drawn) | 40.8
CN(C)c1cc(C2CCN(C(=O)c3cnn(C)c3)CC2)ccn1 | 26.4
CCCNc1c(NC(=O)NCCCOC)c(=O)oc2ccccc12 | -13.6
CC(C)COCC1CN(Cc2ccc3c(c2)OCO3)Cc2ncn(C)c21 (stereo not drawn) | 55.1

SMILES | INHIBITION [%]
Cc1ccsc1CNC(=O)CCc1c(C)nc2cc(O)nn2c1C | 40.2
CCOc1ccc(NC(C)=O)cc1S(=O)(=O)Nc1ccon1 | 7.83
Cc1ccc(C(CNCC2CC2)N2CCOCC2)s1 (stereo not drawn) | -23.2
COc1c(C2CC(=O)Nc3[nH]ncc32)cc2c(c1OC)OCO2 (stereo not drawn) | 7.38
CN(C)CCn1c2c(ccc1=O)CC(NC(=O)c1cnccn1)CC2 (stereo not drawn) | 14.6
CNC(=O)c1ccc(C2CN(C(=O)c3c[nH]nc3C)CCO2)nc1 (stereo not drawn) | -20.2
COCCCNC(=O)CN(C)C(=O)c1ccc(-n2cccc2)cc1O | 39.25
c1ccc(-n2nc(CNC3CCc4ncnn4C3)c3c2CCC3)cc1 (stereo not drawn) | 33.25
O=c1[nH]c2c(c(=O)n1C1CCCCC1)CCC2NCc1ccccc1 (stereo not drawn) | 52.1
CCN1C[C@H]2CCN(C(=O)c3cc[nH]n3)CC[C@H]2S1(=O)=O | 63.5
NC(=O)N1CCC2(CC1)CN(c1ncccn1)CCO2 | 25.2
CN(C)CCN(C)c1ccc(-c2nc(COc3ccccc3)no2)cn1 | 41.3
Cn1cc(CN2CCC3(CC2)NC(=O)CC3c2ccncc2)cn1 (stereo not drawn) | 14.6
CC1CCc2nn(CCNC(=O)Cc3cccs3)c(=O)cc2C1 (stereo not drawn) | -45.7
O=C(Cc1noc(C(=O)NCCO)n1)Nc1cccc(C(F)(F)F)c1 | 25.2
CC(=O)N1CCCC1c1nccnc1Nc1ncccn1 (stereo not drawn) | -107
Cc1cc(C2CCCN2Cc2cc(=O)n(C)c(=O)n2C)no1 (stereo not drawn) | -10.3
COc1cc(C2CC(=O)c3c(O)cc(O)cc3O2)ccc1O (stereo not drawn) | -17.1
Cc1ccc(CN2CCC3(CC2)CC(c2cccnc2)CO3)s1 (stereo not drawn) | 50.1
O=C(NCCN1CCOCC1)c1nc(-c2ccc3[nH]ccc3c2)no1 | -50.8
CN(C(=O)C1CCN(Cc2cnc3ccccn23)CC1)c1ccccc1 | 58.2
Cc1ccc2c(n1)N(CCn1cccn1)CCN(C(=O)NC(C)C)C2 | -32
Cc1ccc(CCCC(=O)N2CCC(=O)Nc3cccnc32)s1 | 47.1
Cc1nn(C)c2ncnc(N(C)CC3CCN(CC(C)C)C3)c12 (stereo not drawn) | 36.3
COCCCC(=O)N(CCC(=O)O)Cc1ccc(F)c(F)c1 | 23.1
CC(NCc1ccsc1)c1ccc(OCc2nccn2C)cc1 (stereo not drawn) | 69.5

SMILES | INHIBITION [%]
Cc1cccn2c(CC(=O)N3CCC(Oc4ncccn4)CC3)cnc12 | -30.3
CN1CCN(c2ccc(NCc3ccsc3)cn2)CC1 | 69.3
O=C1N(Cc2ccc(F)c(F)c2)CCCC1(O)CNCC1CCCCC1 (stereo not drawn) | 68.8
Cn1nnc2c1CCN(CC1CC1)C2COCc1ccccc1 (stereo not drawn) | 39.8
O=C(NCCN1CCOCC1)c1ccc(-c2ccccc2)[nH]c1=O | -14.1
Cc1nc2c(c(NCCN3CCOCC3)n1)CCN(C)C2 | 7.55
CCOc1ccc(Cl)c(C(=O)NCCS(N)(=O)=O)n1 | 35.3
Cn1nc2c(cc1=O)CN(Cc1nc(-c3cccs3)no1)CC2 | 26.1
COc1ccc(C(C(=O)O)N2CCC(Cn3cccn3)CC2)c(OC)n1 (stereo not drawn) | -40
CC(C)CC(O)C1CCN(Cc2ccc(N(C)C)nc2)CC1 (stereo not drawn) | 10.6
CCc1ccc(NC(=O)N2Cc3c(CN(C)C)nn(C)c3C2)cc1 | 33
O=C(O)c1ccn(-c2ccccc2NS(=O)(=O)c2cccc(F)c2)n1 | 30.3
CN1CC(=O)N(c2ccccc2)CC12CCN(C(=O)CC1CC1)C2 (stereo not drawn) | 4.68
CNS(=O)(=O)c1ccc(CNC(=O)c2c(C)oc(C)c2C)cc1 | -6.14
NC(=O)C1(c2cnccn2)CCCN1Cc1ccc(F)c(F)c1 (stereo not drawn) | 20.8
CCOC(C)C(=O)NCCNS(C)(=O)=O (stereo not drawn) | 19.3
Cn1[nH]c(CNc2cccc(Cl)c2)nc1=O | -0.473
CC(C)Cc1nc(C[S+]([O-])CC(=O)NCc2ccccc2)no1 (stereo not drawn) | -5.1
Cc1c(-c2cccs2)nn2c(=O)c3c([nH]c12)CN(C(=O)C1CC1)C3 | 43.7
O=C(CN1CCOC(Cn2cccn2)C1)Nc1ccncc1 (stereo not drawn) | -18.2
COc1ccc(OC)c(CN(C)c2nc3c(cnn3C)c(=O)[nH]2)c1 | 4.3
CN1CCC(c2nccnc2Nc2cnccn2)CC1 | 9.98
O=C(Cc1ccccc1Cl)NCCN1CCC(c2cccs2)CC1 | 56.6
CN(C(=O)c1ncn2c1CN(C)S(=O)(=O)c1ccccc1-2)C1CC1 | -30
NC(=O)c1ccc(CN2CCCC(O)C2)cc1 (stereo not drawn) | -6.32
